Data as given in PubChem BioAssay (NCI).
This is part of a sample that, as a whole, favours compounds with a hit. Of some 83,000 tested, about 20% had one in any assay.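 96-well plates, one dose, 48 hours. Percent growth reported; active if below 10.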 The source made the active and inactive calls.

tested on: A549/ATCC NSCLC; test: NCI-60 one-dose screen, 48 h (100 = growth as untreated, 0 = no growth, -100 = all killed); details: 10 µM unless noted
Protocol: Growth inhibition of the A549/ATCC human Non-Small Cell Lung tumor cell line is measured as a screen for anti-cancer activity. Cells are grown in 96 well plates and exposed to the test compound for 48 hours. Compounds are tested at a single concentration, which is 10^-5 M for most compounds. The reported endpoint is percent growth (GI% or GIPRCNT), where numbers from 0 - 100% represent growth inhibition, and numbers from -100% - 0 represent cell death. For example, a value of 40 represents 60% growth inhibition. A value of 0 means no net growth occurred over the course of the experiment. A value of -40 indicates 40% of cells at the beginning of the experiment died by the end of the experiment. A value of -100 means all cells are dead at the end of the experiment.
NCI-60 Human Tumor Cell Lines Screen was performed using the standard one-dose NCI protocol, which is described in more detail at https://dtp.cancer.gov/discovery_development/nci-60/default.htm.
Compounds with GIPRCNT values below 10 were considered active. Activity score was based on GIPRCNT using the following formula: […]
Score is 0 for GIPRCNT values of 100 or above, 50 for GIPRCNT values of 0, and 100 for GIPRCNT values of -100.

SMILES	growth
Nc1c(C(=O)Nc2ccccn2)sc2nc3c(cc12)C(O)CCC3 (stereo not given)	36.4% (inactive)
N#Cc1c(NC(=O)c2cccs2)[n+]([O-])c2ccc(Cl)cc2[n+]1[O-]	122% (inactive)
Cc1ccc(/C=C(\C#N)C(=O)Nc2ncc(Cc3cc(Cl)ccc3Cl)s2)o1	39.8% (inactive)
Cn1cc(-c2nn3cc(-c4ccccc4)nc3s2)c2ccccc21	66.1% (inactive)
COc1cc(C(=O)c2c(-c3ccccc3)oc3c(OC)cccc23)cc(OC)c1O	20.2% (inactive)
O=C1N[C@@H]2[C@@H](O)[C@@H](O)[C@H](O)C[C@H]2c2cc3c(c(O)c21)OCCO3	-14.3% (active)
COc1cc(-c2nc3occn3c2-c2ccnc(NCCCNS(=O)(=O)c3ccccc3)n2)ccc1F	38% (inactive)
Cc1cc2nc(-c3c(-c4ccc(F)cc4)nc4sccn34)[nH]c2cc1C	95.6% (inactive)
CCN(C(=O)N1CCN(c2cc3c(cc2F)c(=O)c(C(=O)O)cn3C2CC2)CC1)c1nc(-c2ccc(C)cc2)cs1	16.1% (inactive)
O[C@@H](c1cc(C(F)(F)F)nc2c(C(F)(F)F)cccc12)[C@H]1CCCCN1	66% (inactive)
Cn1cc(-c2ccc3cc(-c4ccc(CC(=O)Nc5cc(C(C)(C)C)on5)cc4)cnc3c2)cn1	16.5% (inactive)
COc1ccc(C2=NN(C(=O)c3cc(OC)c(OC)c(OC)c3)C(c3ccc(N(C)C)cc3)C2)cc1 (stereo not given)	30% (inactive)
COc1ccc(C2CC(c3ccc(Nc4nc(Nc5ccc(F)cc5)nc(Nc5ccc(F)cc5)n4)cc3)=NN2C(C)=O)cc1 (stereo not given)	82.5% (inactive)
COC(=O)/C(CCC=C(C)C)=C1\[C@@H](OC(C)=O)C[C@@]2(C)[C@H]1CC(=O)[C@H]1[C@@]3(C)CCC(N4CCCC4)[C@@H](C)[C@@H]3CC[C@@]12C (stereo not given in full)	104% (inactive)
Cn1cc(/C=C2/C(=O)Nc3ccccc32)c2ccccc21	86.2% (inactive)
C=C(CN1CC=CCC1)[C@@H]1CC[C@]2(CO)CC[C@]3(C)[C@H](CC[C@@H]4[C@@]5(C)CC[C@H](O)C(C)(C)[C@@H]5CC[C@]43C)[C@@H]12	94.8% (inactive)
CC(CN)[C@@H]1CC[C@]2(CO)CC[C@]3(C)[C@H](CC[C@@H]4[C@@]5(C)CCC(N)C(C)(C)[C@@H]5CC[C@]43C)[C@@H]12 (stereo not given in full)	-89.3% (active)
CC(/C=C1\SC(=S)N(CC(=O)NC(Cc2c[nH]c3ccccc23)C(=O)O)C1=O)=C\c1ccccc1 (stereo not given)	103% (inactive)
C#Cc1cccc(Nc2nc3ccc([N+](=O)[O-])cc3nc2Nc2cccc(C#C)c2)c1	-45.7% (active)
CCCCc1oc2ccccc2c1C(=O)c1ccc(O)cc1	76.6% (inactive)

SMILES	growth
O=C(CCCCCCN1CC(=O)N2[C@@H](C3CCCCC3)c3[nH]c4ccccc4c3C[C@H]2C1=O)NO	86.5% (inactive)
CCOC(=O)Cn1c(=O)c2c3ccccc3n(C)c2n2nnc(-c3ccccc3)c12	159% (inactive)
N#C/C(=C\c1ccc(Br)cc1)c1cc2ccccc2[nH]1	101% (inactive)
CC(C)=CC(=O)N[C@@H]1CC2CCC3C(CC[C@@]4(C)C3CC[C@@H]4C(C)N(C)C)[C@@]2(C)C[C@@H]1O (stereo not given in full)	74.5% (inactive)
Cn1cccc1/C=C1\C(=O)Nc2ccccc21	101% (inactive)
COc1cc(-c2cc(-c3ccc(Nc4ncnc5cc(Cl)ccc45)cc3)nc(N3CCN(C)CC3)n2)cc(OC)c1OC	89.2% (inactive)
Nc1c(C(=O)Nc2ccncc2)sc2nc3c(cc12)CCCCC3	89.5% (inactive)
COc1ccc(OC)c(-c2cn3nc(-c4c[nH]c5ccc(Br)cc45)sc3n2)c1	14.5% (inactive)
COc1cc2oc(-c3cccc(NC(=O)c4ccc5c(c4)OCO5)c3)cc(=O)c2c(OC)c1OC	51.3% (inactive)
CC[C@H](CC[C@@H](C)[C@H]1CC[C@H]2[C@@H]3CC[C@@H]4CC(=O)/C(=C\c5ccncc5)C[C@]4(C)[C@H]3CC[C@]12C)C(C)C	99.2% (inactive)
CCCCCCCCn1ccc2cc(NC(=O)Cn3cc(CN4CCCCCC4)nn3)ccc21	50.6% (inactive)
CCC(CC)(N(CC(=O)O)CC(=O)O)C(CC)(CC)N(CC(=O)O)CC(=O)O	91.3% (inactive)
O=C(c1ccc(F)c(Cl)c1)N1c2ccccc2Sc2ccccc21	65.6% (inactive)
O=C(/C=C/C12c3ccccc3C(c3ccccc31)C1C(=O)NC(=O)C12)c1ccc(F)cc1 (stereo not given)	10.6% (inactive)
C=C1C(=O)O[C@H]2[C@H]1CC/C(COC(=O)NCc1ccc(Cn3c(=O)sn(-c4ccc(OC)cc4)c3=O)cc1)=C\CC[C@@]1(C)O[C@@H]21	97.7% (inactive)
O=C(O)C1CN(c2cccc(Cl)c2)N(c2cccc(Cl)c2)C1=O (stereo not given)	105% (inactive)
C[N+](C)(C/C=C/c1ccccc1)Cc1ccccc1	94.4% (inactive)
O=C1NC(=C(Cl)Cl)/C(=N/S(=O)(=O)N2CCCCC2)N1	93.4% (inactive)
Cc1ccc(O)c(NC(=O)c2ccc(CNc3ccnc(C(F)(F)F)c3)cc2)c1	53% (inactive)
Cc1ccc(C)c(-n2c(-c3ccc(Br)cc3)csc2=NC(=O)c2ccccc2F)c1	71.4% (inactive)
